Assay results from PubChem BioAssay (NCI).
The panel holds about 83,000 compounds, 20% with a hit somewhere; the sample as a whole holds those more often.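 Assay: single dose, 48 h. Readout: percent growth (0 = no net growth; negative = cell death). Active: <10.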 Activity calls are given as the source filed them.

System: HOP-92 NSCLC
Test: NCI-60 one-dose screen, 48 h (100 = growth as untreated, 0 = no growth, -100 = all killed)
Settings: 10 µM unless noted
Description: Growth inhibition of the HOP-92 human Non-Small Cell Lung tumor cell line is measured as a screen for anti-cancer activity. Cells are grown in 96 well plates and exposed to the test compound for 48 hours. Compounds are tested at a single concentration, which is 10^-5 M for most compounds. The reported endpoint is percent growth (GI% or GIPRCNT), where numbers from 0 - 100% represent growth inhibition, and numbers from -100% - 0 represent cell death. For example, a value of 40 represents 60% growth inhibition. A value of 0 means no net growth occurred over the course of the experiment. A value of -40 indicates 40% of cells at the beginning of the experiment died by the end of the experiment. A value of -100 means all cells are dead at the end of the experiment.
NCI-60 Human Tumor Cell Lines Screen was performed using the standard one-dose NCI protocol, which is described in more detail at https://dtp.cancer.gov/discovery_development/nci-60/default.htm.
Compounds with GIPRCNT values below 10 were considered active. Activity score was based on GIPRCNT using the following formula: […]
Score is 0 for GIPRCNT values of 100 or above, 50 for GIPRCNT values of 0, and 100 for GIPRCNT values of -100.

Compound	growth
Cn1ccnc1C(=O)/C=C/c1ccc(C(=O)Nc2ccc(Cl)cc2)cc1	17% (inactive)
CCC(C)(C)C(=O)O[C@H]1C[C@@H](C)C=C2C=C[C@H](C)[C@H](CC[C@@H]3CC(SCCN)CC(=O)O3)[C@H]21 (stereo not given in full)	34.6% (inactive)
COc1ccc(C2CC(c3ccc(Nc4nc(Nc5ccccc5)nc(Nc5ccccc5)n4)cc3)=NN2C(C)=O)cc1 (stereo not given)	78% (inactive)
CSc1nnc(-c2cc3c([nH]c4ccccc43)c(-c3cccc(O)c3)n2)n1-c1ccccc1	48.7% (inactive)
N#CC(C#N)N=Nc1ccc(Br)cc1	-34.1% (active)
COc1cc(C2CC(c3ccc(Nc4nc(Nc5ccc(Cl)cc5)nc(Nc5ccc(Cl)cc5)n4)cc3)=NN2C(C)=O)cc(OC)c1OC (stereo not given)	-3.51% (active)
COc1ccc(C(C)=O)cc1S(=O)(=O)Nc1c(N)nc(SC)[nH]c1=O	115% (inactive)
N=C(N)c1ccc(-c2ccc(-c3ccc(Cl)cc3Cl)s2)cc1	75.2% (inactive)
CC1=C([Se]CC(OC(=O)CC[Se]c2ccccc2)C(=O)NC(C)(C)C)C(=O)c2ccccc2C1=O (stereo not given)	-74.5% (active)
CSc1nc2ccccc2cc1/C=[N+](\[O-])c1ccccc1	53.2% (inactive)
CCCCn1c(=O)[nH]c(N)c([C@@H]2c3c([nH]c(=O)n(CCCC)c3=O)Oc3ccc4ccccc4c32)c1=O	83.3% (inactive)
O=C1Nc2ccccc2/C1=C/c1nc2ccccc2c(=O)[nH]1	94.1% (inactive)
CCOC(=O)C#Cc1c(C(=O)OCC)nnn1Cc1ccc([N+](=O)[O-])cc1	40.6% (inactive)
Fc1cccc(Oc2ccc(Nc3ncnc4ccc(OCCCN5CCOCC5)cc34)cc2Cl)c1	54.3% (inactive)
O=C(Nc1nc(-c2ccc(Cl)cc2)nc2c1sc(=S)n2-c1ccccc1)C(F)(F)F	-4.79% (active)
COc1ccc(-c2cc(-c3ccc(Cl)cc3)c(C#N)c(=O)n2Cc2ccc(C(=O)Nc3ccccc3N)cc2)cc1	54.1% (inactive)
O=C(CN1CCCCC1)Nc1nc(-c2cc3ccccc3oc2=O)cs1	98.7% (inactive)
Cc1nc2sc(C(=O)Nc3cccc(Br)c3)c(N)c2cc1C(O)c1ccccc1 (stereo not given)	76.3% (inactive)
COc1ccc(Nc2ncc(Br)c(NCCCNC(=O)C3CCCC3)n2)cc1	26% (inactive)
N#Cc1nc(-c2ccc(Cl)cc2)oc1S(=O)(=O)N1CCN(c2ccc(F)cc2)CC1	99.3% (inactive)

Compound	growth
O=S(=O)(NCCCNc1nccc(-c2c(-c3ccc(F)c(O)c3)nc3sccn23)n1)c1ccccc1	55.4% (inactive)
CCC(C)N(CCNc1cc(OC)cc2cccnc12)CC(C)C (stereo not given)	105% (inactive)
N#CC1=C(N)Oc2c(ccc3ccccc23)C1c1ccccc1 (stereo not given)	38.2% (inactive)
CN1CCN(c2cc(Nc3cc(C4CC4)[nH]n3)nc(Nc3ccc(CC(=O)NCc4cccc(F)c4)cc3)n2)CC1	-15.6% (active)
O=C(/C=C/c1cccc(Cl)c1)c1cccc(OCCCOc2cccc(C(=O)/C=C/c3cccc(Cl)c3)c2)c1	66.8% (inactive)
C#Cc1c2c(c(OC)c3c1OCO3)[C@H]([C@H]1OC(=O)c3c1ccc(OC)c3OC)N(C)CC2	91.2% (inactive)
CCOC(=O)c1nn(-c2ccc(S(N)(=O)=O)cc2)c2nc(C)cc(=O)n12	95% (inactive)
COC(=O)c1c(C)nc(C)c2c1C(=O)C(Br)=C(NCc1ccccc1)C2=O	86.9% (inactive)
COc1ccc(F)cc1/C=C/C(=O)/C=C(/C=C/c1cc(F)ccc1OC)OB(F)F	56.1% (inactive)
O=C(Nc1ccccc1O)c1ccc(CNC(=O)c2sccc2Nc2ccnc(C(F)(F)F)c2)cc1	20.9% (inactive)
COC(=O)c1nc(-c2ccccc2)oc1S(=O)(=O)Cc1ccccc1	87.2% (inactive)
Fc1ccc(CNc2c3ccccc3nc3ccccc23)c(F)c1	-2.61% (active)
CCOCCNC1=C(Cl)C(=O)c2ccccc2C1=O	127% (inactive)
NC(=O)c1ccc(-c2c3ccccc3cc3c2ccc2ccccc23)cc1	76.4% (inactive)
COc1ccc(-c2ccc(=O)oc2-c2cc(OC)c(OC)c(OC)c2)cc1O	89% (inactive)
COc1ccc(C(=O)C/C(=C\c2ccc(Cl)cc2)C(=O)NCc2ccccc2)cc1	86.2% (inactive)
Cc1nc2sc(C(=O)Nc3cccc4ccccc34)c(N)c2cc1C(O)c1ccccc1 (stereo not given)	34% (inactive)
Cn1c(=O)cc2c3c(c(NCCCO)ccc31)C(=O)c1ccccc1-2	74.8% (inactive)
O=C(Cn1cc(CSc2nc3ccccc3o2)nn1)Nc1ccc(F)cc1F	114% (inactive)
O=C1C(Cl)=C(NCCCCCCNC2=C(Cl)C(=O)c3ccccc3C2=O)C(=O)c2ccccc21	86.2% (inactive)
